Reference: PubChem BioAssay (NCI)
This is part of a sample that, as a whole, favours compounds with a hit. Of some 79,000 tested, about 15% had one in any assay. Values without a mark were called inactive. Activity calls are given as the source filed them. No stated cut-off is given here; in the data, active means growth inhibition above about 70%; inactive means the rest.

Tests used:
[1] = NCI Yeast Anticancer Drug Screen. Data for the rad50 strain (AID 155);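 further: 0% = growth of vehicle-only cultures of the same strain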; details: S. cerevisiae rad50 strain growth inhibition; at 50.0 µM; stronger effect = higher value
Procedure, shortened: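 Inhibition values express reduced yeast growth in compound-treated cultures relative to vehicle-treated controls.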

[2] = NCI Yeast Anticancer Drug Screen. Data for the mec2-1 strain (AID 157); details: S. cerevisiae mec2-1 strain, at 50.0 µM, stronger effect = higher value
Procedure, shortened: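 mec2-1 yeast strain, carrying an alteration in DNA damage repair or cell cycle control, was exposed to compounds; growth inhibition was measured relative to vehicle-treated controls.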

[3] = NCI Yeast Anticancer Drug Screen. Data for the sgs1 mgt1 strain (AID 161);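 further: 0% = growth of cultures given vehicle only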; details: S. cerevisiae sgs1 mgt1 strain, at 50.0 µM, stronger effect = higher value
Procedure, shortened: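 Percent growth inhibition was derived by comparing compound-exposed mutant yeast with vehicle-exposed cultures. The strain carries alterations in DNA damage repair.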

[4] = NCI Yeast Anticancer Drug Screen. Data for the cln2 rad14 strain (AID 165);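 further: 0% = growth equal to vehicle treated cultures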; details: S. cerevisiae cln2 rad14 strain, at 50.0 µM, stronger effect = higher value
Procedure, shortened: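 Yeast carrying cln2 and rad14 alterations (cell cycle control and DNA damage repair) were exposed to compounds. Growth inhibition was measured against vehicle-treated controls.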

[5] = NCI Yeast Anticancer Drug Screen. Data for the bub3 strain (AID 167); details: S. cerevisiae bub3 mutant strain, at 50.0 µM, stronger effect = higher value
Procedure, shortened: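 Steps: expose the mutant yeast strain to compound; grow alongside vehicle-treated cultures; measure growth; express inhibition against the vehicle cultures.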

[6] = NCI Yeast Anticancer Drug Screen. Data for the mlh1 rad18 strain (AID 175); details: S. cerevisiae mlh1 rad18 strain growth inhibition; at 50.0 µM; stronger effect = higher value
Procedure, shortened: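 Growth inhibition of the yeast strain was measured after compound exposure and expressed relative to vehicle-treated controls. The strain carries defined defects in DNA damage repair.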

Row | SMILES | growth inhibition [1] | growth inhibition [2] | growth inhibition [3] | growth inhibition [4] | growth inhibition [5] | growth inhibition [6]
1 | CN1CCN(c2nc3c(c(=O)n(C)c(=O)n3C)n2C)CC1 | -4.9% | 5.35% | -18.8% | -6.1% | -11% | 6.2%
2 | CC(=O)OCC1OC(Sc2ccc([N+](=O)[O-])cc2)C(OC(C)=O)C(OC(C)=O)C1OC(C)=O (configuration not stated) | 12.3% | -11.8% | -12.1% | -1.35% | -1.05% | 17.9%
3 | COC(=O)C1CCC(C)(C(N)=O)C1(C)C (configuration not stated) | 16% | 3% | -10.9% | -37.8% | 5.25% | 9.7%
4 | C=CCNC(=S)Nc1cc(Cl)ccc1OC | 6.15% | 8.45% | -2.45% | -5.45% | 1.2% | 7.1%
5 | CC(=O)NC(C=O)OCC=O (configuration not stated) | 0% | 17.9% | -22.3% | 0.55% | -29.1% | -46.9%
6 | COc1ccc(Cc2ccc(OC)cc2)cc1 | -34.2% | -5.3% | 8.15% | -9.15% | 5.15% | -15%
7 | COc1ccc(COC(=O)Oc2ccc(Cl)cc2)cc1OC | 93.8% (active) | 63.3% | 50.7% | 79.8% (active) | 90.5% (active) | 94.8% (active)
8 | CC(C)c1ccc(OC(=O)N(c2ccccc2)c2ccccc2)cc1 | 12.4% | 15% | -5.35% | 3.5% | -1.6% | -2.8%
9 | CCCNC(=S)NN1C2CSC1CS2 | 3.15% | 14.9% | -1.35% | -33.2% | -23.9% | -0.4%
10 | CS(=O)(=O)OCC1CCCCCCCCCCC12SCCCS2 (configuration not stated) | -30.9% | -22.7% | -3.25% | 20.4% | -23.6% | -45.9%
11 | CC(=O)c1ccccn1 | -8.7% | -31.4% | -13.8% | -7.3% | -22.8% | -26.6%
12 | CCC/C(=C(\C)c1ccccc1)c1ccccc1 | 46.1% | 33.6% | 37.7% | 14.1% | -11.5% | 33.3%
13 | O=C1CN(N2CCOCC2)CC(=O)N2CCCCN12 | 20.9% | 1.25% | 13.9% | 19.9% | 10.4% | 6.25%
14 | O=C1COc2cc(O)cc(O)c21 | 9.8% | 3.7% | 7.85% | 3.9% | 19.5% | 7.75%
15 | CN(C)CCCN1CC2C3CCCCC3=C3CCCCC3C2C1 (configuration not stated) | -15.4% | 0.6% | -24.1% | -16.9% | 1.85% | -16.9%
16 | Nc1cn(Cc2ccccc2)c(=O)n(Cc2ccccc2)c1=O | -1.85% | -7.85% | -9.5% | -57.5% | 8.95% | -23.6%
17 | Cc1cc(Cl)ccc1N1C(=O)C(=O)C(c2nc3ccccc3s2)C(=O)C1=O | -4.1% | 13.7% | 17.9% | -6.1% | 2.2% | 12.5%
18 | COP(=O)(OC)C(NC(=O)C(F)(F)F)(c1ccccc1)C(F)(F)F (configuration not stated) | -28.1% | -7.25% | -37.2% | -8% | -16.9% | -28.7%
19 | CCN(CC)c1cc2c3c(c1)CCCN3CCC2 | -20.9% | -27.9% | -3.85% | 2.55% | -8.1% | -0.65%
20 | CCC(=O)N1C(=O)OCC1C(C)C (configuration not stated) | -2.8% | -21.4% | -22.3% | 13.1% | -9.35% | 14.8%
21 | COC(=O)C1=CC2C(C1)C1CC2C(OC(C)=O)C1N(C)C (configuration not stated) | 15.8% | 6% | -0.55% | -31.8% | 6.35% | 17.4%

Row | SMILES | growth inhibition [1] | growth inhibition [2] | growth inhibition [3] | growth inhibition [4] | growth inhibition [5] | growth inhibition [6]
22 | O=C1NC(=O)C(=Cc2cc3c(cc2Br)OCO3)C(=O)N1 | 32% | 30.9% | 40.7% | 7% | 41.9% | 25.9%
23 | Cc1cc(C)c(C(=O)OCCN(C)C)c(C)c1 | 10.8% | 2% | 9.9% | -5.25% | 0.5% | -0.6%
24 | CC(C)COC(=O)N1N=NC2C3CC(=O)C(O3)C21 (configuration not stated) | 9.8% | -9.7% | -14.2% | 11.6% | -7.75% | -4.75%
25 | COc1ccc(NC(=O)CSc2nnc(Cc3ccccc3)o2)cc1 | -49.5% | -37.4% | -43.6% | -21.1% | -54% | -57.6%
26 | Nc1cccc2ncccc12 | 0.6% | -9.95% | -13.5% | -30% | -1.95% | -19.9%
27 | CC(=O)CC(=O)NCCCc1ccccc1 | -18.8% | -33.4% | -21.6% | 3.5% | -6.9% | -11.9%
28 | O=S(=O)(C(=C(c1ccccc1)c1ccccc1)c1ccccc1)c1ccccc1 | 42.1% | 99.5% (active) | 19.9% | 17.8% | 6.35% | 68%
29 | CCOC(=O)c1cn(C)c2c1C(=O)C(C(=O)OCC)CC(=O)N2 (configuration not stated) | -4.55% | -4.15% | -11.6% | -53.6% | -6.4% | -8.25%
30 | CCC1CN2CCc3cc(OC)c(OC)cc3C2CC1CCCl (configuration not stated) | -8.6% | 4.05% | -4.5% | -9.7% | -29.9% | -24.7%
31 | O=c1[nH]cnc2c1nnn2CCCCCCCCCCCCn1nnc2c(=O)[nH]cnc21 | -5.9% | -10.2% | 4.5% | -4.2% | 12.7% | 24.8%
32 | C=C(CCl)CCl | 42.4% | 12.2% | 39.1% | 12.5% | 46.3% | 36.5%
33 | CCCCOP(=O)(OCCCC)/C(C#N)=C/c1ccco1 | -67.7% | -65.6% | -50.1% | -42.1% | -29.8% | -79.4%
34 | Cc1ccc(NC(=S)NC(Cc2ccccc2)c2ccccc2)cc1 (configuration not stated) | 78.8% (active) | 79.2% (active) | -1.05% | 78.5% (active) | 90% (active) | 85.2% (active)
35 | O=[N+]([O-])c1ccc(-c2csc(NCC3CCCO3)n2)cc1 (configuration not stated) | 24.3% | -10.6% | 49.9% | 21.1% | 21.6% | 17.9%
36 | CCOC(=O)CCc1nc2ccccc2[nH]1 | 0.6% | -0.6% | -0.3% | 3.7% | 0.5% | -4.25%
37 | COc1ccc(-c2cc(C(=O)N/N=C/c3ccc([N+](=O)[O-])cc3)c3ccc(C)cc3n2)cc1OC | 43.6% | 13.7% | 39.1% | 14.6% | -1.05% | 46.9%
38 | NNC(=O)c1ccc(Cl)c(Cl)c1 | -1.1% | -13.3% | -0.9% | 2.85% | -16.3% | -23.8%
39 | ClC(=Nc1ccccc1)c1cc(Cl)ccn1 | 18.1% | -1.8% | 8.3% | -12.4% | 50% | 8.15%
40 | N#Cc1nc(Cc2ccccc2)oc1N | 27.3% | 9.2% | -22% | 18.4% | -26.1% | -22.6%
41 | C=C1CCC2[C@](C)(CCC[C@]2(C)C(=O)O)[C@@H]1CCc1ccoc1 (some centres not stated) | 70.8% (active) | 59.9% | 73% (active) | 77% (active) | 73.8% (active) | 78.8% (active)
42 | CCOC(=O)c1c(C)c2c(n1C)CCC(C(=O)OCC)C2=O (configuration not stated) | -3.15% | 9.4% | 10.3% | 11.4% | 4.6% | 0.45%
